Measurements: PubChem BioAssay
The source made the active and inactive calls.

Key:
[1] = test system: PRMT1 (protein arginine N-methyltransferase 1); assay: small molecules binding arginine methyltransferase PRMT1 – biochemical, small-molecule microarray, 635 nm fluorescence, primary screen (AID 1088); conditions: higher = more signal;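 also: binding of Prmt1 protein to compounds spotted on small-molecule microarray slides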
[2] = growth effects on S. cerevisiae YJM789 – YJM789 clinical isolate, OD600, 24 h, basal, primary screen (AID 1089); conditions: higher = more signal, called active from +8 up or from −8 down;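 also: growth of clinical yeast isolate S. cerevisiae YJM 789 seeded 1000 cells per well; test concentration not given here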
[3] = S. pombe growth modifiers, basal conditions – strain 972, OD600, 24 h, no modulator, primary screen (AID 1090);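 also: basal condition with compound alone and no growth modifier present; test concentration not given here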; conditions: S. pombe 972 growth, higher = more signal, called active from +8 up or from −8 down
[4] = budding yeast growth modifiers under rapamycin – strain BY4716, OD600, 96 h, primary screen (AID 1091); also: test concentration not given here; conditions: S. cerevisiae BY4716 + rapamycin, higher = more signal, called active from +8 up or from −8 down
[5] = molecular target: Torsin-1A-interacting protein 2 (Homo sapiens) (UniProt Q8NFQ8); assay: small molecules binding lysate-expressed LULL1 – cell lysate, human LULL1 lysate, 635/667 nm fluorescence, primary screen (AID 1092); conditions: small-molecule microarray, hLULL1 lysate binding, 635 nm fluorescence; higher = more signal;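 also: probe is lysate of COS7 cells overexpressing human LULL1; score merges per-feature 667 nm fluorescence with signal-to-noise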
[6] = optical density change of DRC41 E. coli – strain DRC41, OD650, 24 h, E. coli filamentation project, primary screen (AID 1093);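 also: MC1000 strain lacking acrAB efflux and sulA so SOS filamentation is blocked; test concentration not given here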; conditions: E. coli DRC41 growth, higher = more signal, called active from +8 up or from −8 down
[7] = probe aLefty2 binding to arrayed compounds – biochemical, biotinylated probe, 635/667 nm fluorescence, primary screen (AID 1094); conditions: small-molecule microarray, higher = more signal;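 also: score merges spot fluorescence near 667 nm with spot signal-to-noise ratio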
[8] = test system: Noggin (protein binding on small-molecule microarray); assay: small molecules binding Noggin protein – biochemical, 635/667 nm fluorescence, primary screen (AID 1095); conditions: 635 nm fluorescence, higher = more signal;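 also: score merges 667 nm feature fluorescence with signal to noise over triplicate slides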
[9] = molecular target: Neurogenic locus notch homolog protein 3 (Homo sapiens) (UniProt Q9UM47); assay: small molecules binding NOTCH3 protein – biochemical, 635/667 nm fluorescence, primary screen (AID 1096); conditions: small-molecule microarray, 635 nm fluorescence, higher = more signal
[10] = probe aEGFR binding to arrayed compounds – biochemical, biotinylated probe, 635/667 nm fluorescence, primary screen (AID 1097); conditions: small-molecule microarray, higher = more signal;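 also: probe is a biotinylated anti-EGFR antibody binding compounds printed on slides; score combines fluorescence near 667 nm and signal to noise of each spot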
[11] = test system: Plasmodium falciparum Sir2 (PF13_0152, Sir2A); assay: Plasmodium falciparum Sir2A binding compounds – biochemical, small-molecule microarray, 635 nm fluorescence, primary screen (AID 1098); conditions: fluorescence 635 nm, higher = more signal;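 also: score merges spot fluorescence intensity with its signal-to-noise ratio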
[12] = probe aDKK1 binding to arrayed compounds – biochemical, biotinylated probe, 635/667 nm fluorescence, primary screen (AID 1099); conditions: small-molecule microarray, higher = more signal;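 also: score merges 667nm spot fluorescence with signal to noise across triplicate slides; reference of the scale not given here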
[13] = probe aCHRDL2 binding to arrayed compounds – biochemical, biotinylated probe, 635/667 nm fluorescence, primary screen (AID 1100); conditions: small-molecule microarray, higher = more signal
[14] = change in splice reporter luminescence, either direction, cell-based, HEK293, spliceosome inhibition project, primary screen (AID 1101); conditions: HEK293 splicing luciferase reporter, 24 h, higher = more signal, called active from +8 up or from −8 down;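 also: HEK293 cells carrying a splicing-competent luciferase reporter gene; test concentration not given here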
[15] = molecular target: Fibroblast growth factor 10 (Homo sapiens) (UniProt O15520); assay: compounds binding fibroblast growth factor 10 – biochemical, small-molecule microarray, 635 nm fluorescence, primary screen (AID 1102); conditions: FGF10 binding, fluorescence 635 nm, higher = more signal
[16] = test system: glycogen synthase kinase-3 (GSK3A per assay name; protocol says GSK3B); assay: compounds binding glycogen synthase kinase-3 – biochemical, small-molecule microarray, 635 nm fluorescence, GSK3A, primary screen (AID 1103); conditions: fluorescence 635 nm, higher = more signal; also: the record names both GSK3A and GSK3B
[17] = molecular target: Epidermal growth factor receptor (Homo sapiens) (UniProt P00533); assay: compounds binding epidermal growth factor receptor – biochemical, small-molecule microarray, 635 nm fluorescence, primary screen (AID 1104); conditions: EGFR binding, higher = more signal;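 also: score merges 667 nm emission intensity with spot signal to noise over triplicate slides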
[18] = molecular target: Follistatin-related protein 3 (Homo sapiens) (UniProt O95633); assay: compounds binding follistatin-related protein 3 – biochemical, small-molecule microarray, 635 nm fluorescence, primary screen (AID 1105); conditions: FSTL3 binding, higher = more signal;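 also: score merges emission near 667 nm and signal to noise per printed spot across three slides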
[19] = molecular target: Dickkopf-related protein 1 (Homo sapiens) (UniProt O94907); assay: small molecules binding DKK1 protein – biochemical, small-molecule microarray, 635 nm fluorescence scan, primary screen (AID 1106); conditions: higher = more signal;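 also: score merges emission near 667 nm with signal to noise over three replicate slides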
[20] = test system: Inhibin beta A chain (activin A); assay: small molecules binding activin A – biochemical, small-molecule microarray, 635 nm fluorescence scan, primary screen (AID 1107); conditions: INHBA, higher = more signal;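 also: mouse activin A protein probed at 4.33 µg/mL on printed slides; score merges bound-protein fluorescence near 667 nm with spot signal-to-noise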

Chain of Follistatin-related protein 3 (Homo sapiens) (O95633 whole entry, looked up): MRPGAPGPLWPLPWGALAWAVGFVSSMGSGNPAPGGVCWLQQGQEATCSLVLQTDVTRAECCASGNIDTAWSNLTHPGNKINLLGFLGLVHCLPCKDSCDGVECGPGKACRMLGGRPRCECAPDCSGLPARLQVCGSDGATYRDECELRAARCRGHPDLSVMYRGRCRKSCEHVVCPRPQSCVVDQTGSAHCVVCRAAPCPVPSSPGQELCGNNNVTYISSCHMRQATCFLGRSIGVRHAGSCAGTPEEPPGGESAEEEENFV
Chain of Torsin-1A-interacting protein 2 (Homo sapiens) (Q8NFQ8 whole entry, looked up): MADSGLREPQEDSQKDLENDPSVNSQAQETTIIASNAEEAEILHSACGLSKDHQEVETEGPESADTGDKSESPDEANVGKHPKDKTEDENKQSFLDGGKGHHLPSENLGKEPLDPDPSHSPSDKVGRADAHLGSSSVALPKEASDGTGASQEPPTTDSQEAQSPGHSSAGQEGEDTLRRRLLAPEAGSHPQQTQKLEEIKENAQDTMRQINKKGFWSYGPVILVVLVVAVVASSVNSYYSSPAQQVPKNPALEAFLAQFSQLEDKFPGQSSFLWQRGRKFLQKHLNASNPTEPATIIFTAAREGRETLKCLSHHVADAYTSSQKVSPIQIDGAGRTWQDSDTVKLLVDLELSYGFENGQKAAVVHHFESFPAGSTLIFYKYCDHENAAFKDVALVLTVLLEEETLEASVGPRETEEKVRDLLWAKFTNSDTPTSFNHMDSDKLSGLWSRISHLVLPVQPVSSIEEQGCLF
Chain of Epidermal growth factor receptor (Homo sapiens) (P00533 whole entry, looked up): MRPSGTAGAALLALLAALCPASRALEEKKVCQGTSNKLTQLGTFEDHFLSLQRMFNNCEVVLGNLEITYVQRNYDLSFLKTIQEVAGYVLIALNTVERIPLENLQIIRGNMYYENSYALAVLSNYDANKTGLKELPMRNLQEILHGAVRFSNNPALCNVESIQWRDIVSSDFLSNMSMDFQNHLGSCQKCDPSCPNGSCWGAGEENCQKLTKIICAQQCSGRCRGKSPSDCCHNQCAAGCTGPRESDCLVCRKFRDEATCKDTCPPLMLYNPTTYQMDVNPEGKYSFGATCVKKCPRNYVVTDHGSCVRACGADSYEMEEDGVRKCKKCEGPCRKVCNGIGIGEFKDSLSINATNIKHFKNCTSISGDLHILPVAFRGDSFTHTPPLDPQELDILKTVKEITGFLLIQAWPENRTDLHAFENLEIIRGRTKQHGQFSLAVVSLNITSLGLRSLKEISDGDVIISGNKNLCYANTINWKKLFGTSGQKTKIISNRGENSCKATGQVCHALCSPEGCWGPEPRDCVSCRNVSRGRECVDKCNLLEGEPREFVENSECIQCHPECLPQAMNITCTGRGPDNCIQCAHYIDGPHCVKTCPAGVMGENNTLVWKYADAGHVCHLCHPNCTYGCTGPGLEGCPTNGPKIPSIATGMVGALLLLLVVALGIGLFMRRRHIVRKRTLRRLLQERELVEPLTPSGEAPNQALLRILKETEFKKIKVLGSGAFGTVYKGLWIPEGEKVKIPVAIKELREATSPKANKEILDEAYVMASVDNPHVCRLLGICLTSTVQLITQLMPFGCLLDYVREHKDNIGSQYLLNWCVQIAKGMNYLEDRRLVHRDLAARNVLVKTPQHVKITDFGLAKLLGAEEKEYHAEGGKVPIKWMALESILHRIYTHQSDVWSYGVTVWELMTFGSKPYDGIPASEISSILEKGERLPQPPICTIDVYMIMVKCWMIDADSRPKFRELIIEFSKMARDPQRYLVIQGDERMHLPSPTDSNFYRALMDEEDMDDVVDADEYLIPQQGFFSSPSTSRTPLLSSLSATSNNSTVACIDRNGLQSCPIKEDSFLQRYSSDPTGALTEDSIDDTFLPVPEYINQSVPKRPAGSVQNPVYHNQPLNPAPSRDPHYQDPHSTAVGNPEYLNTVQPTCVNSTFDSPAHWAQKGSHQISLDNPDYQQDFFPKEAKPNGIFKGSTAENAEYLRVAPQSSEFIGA
Chain of Neurogenic locus notch homolog protein 3 (Homo sapiens) (Q9UM47 whole entry, looked up): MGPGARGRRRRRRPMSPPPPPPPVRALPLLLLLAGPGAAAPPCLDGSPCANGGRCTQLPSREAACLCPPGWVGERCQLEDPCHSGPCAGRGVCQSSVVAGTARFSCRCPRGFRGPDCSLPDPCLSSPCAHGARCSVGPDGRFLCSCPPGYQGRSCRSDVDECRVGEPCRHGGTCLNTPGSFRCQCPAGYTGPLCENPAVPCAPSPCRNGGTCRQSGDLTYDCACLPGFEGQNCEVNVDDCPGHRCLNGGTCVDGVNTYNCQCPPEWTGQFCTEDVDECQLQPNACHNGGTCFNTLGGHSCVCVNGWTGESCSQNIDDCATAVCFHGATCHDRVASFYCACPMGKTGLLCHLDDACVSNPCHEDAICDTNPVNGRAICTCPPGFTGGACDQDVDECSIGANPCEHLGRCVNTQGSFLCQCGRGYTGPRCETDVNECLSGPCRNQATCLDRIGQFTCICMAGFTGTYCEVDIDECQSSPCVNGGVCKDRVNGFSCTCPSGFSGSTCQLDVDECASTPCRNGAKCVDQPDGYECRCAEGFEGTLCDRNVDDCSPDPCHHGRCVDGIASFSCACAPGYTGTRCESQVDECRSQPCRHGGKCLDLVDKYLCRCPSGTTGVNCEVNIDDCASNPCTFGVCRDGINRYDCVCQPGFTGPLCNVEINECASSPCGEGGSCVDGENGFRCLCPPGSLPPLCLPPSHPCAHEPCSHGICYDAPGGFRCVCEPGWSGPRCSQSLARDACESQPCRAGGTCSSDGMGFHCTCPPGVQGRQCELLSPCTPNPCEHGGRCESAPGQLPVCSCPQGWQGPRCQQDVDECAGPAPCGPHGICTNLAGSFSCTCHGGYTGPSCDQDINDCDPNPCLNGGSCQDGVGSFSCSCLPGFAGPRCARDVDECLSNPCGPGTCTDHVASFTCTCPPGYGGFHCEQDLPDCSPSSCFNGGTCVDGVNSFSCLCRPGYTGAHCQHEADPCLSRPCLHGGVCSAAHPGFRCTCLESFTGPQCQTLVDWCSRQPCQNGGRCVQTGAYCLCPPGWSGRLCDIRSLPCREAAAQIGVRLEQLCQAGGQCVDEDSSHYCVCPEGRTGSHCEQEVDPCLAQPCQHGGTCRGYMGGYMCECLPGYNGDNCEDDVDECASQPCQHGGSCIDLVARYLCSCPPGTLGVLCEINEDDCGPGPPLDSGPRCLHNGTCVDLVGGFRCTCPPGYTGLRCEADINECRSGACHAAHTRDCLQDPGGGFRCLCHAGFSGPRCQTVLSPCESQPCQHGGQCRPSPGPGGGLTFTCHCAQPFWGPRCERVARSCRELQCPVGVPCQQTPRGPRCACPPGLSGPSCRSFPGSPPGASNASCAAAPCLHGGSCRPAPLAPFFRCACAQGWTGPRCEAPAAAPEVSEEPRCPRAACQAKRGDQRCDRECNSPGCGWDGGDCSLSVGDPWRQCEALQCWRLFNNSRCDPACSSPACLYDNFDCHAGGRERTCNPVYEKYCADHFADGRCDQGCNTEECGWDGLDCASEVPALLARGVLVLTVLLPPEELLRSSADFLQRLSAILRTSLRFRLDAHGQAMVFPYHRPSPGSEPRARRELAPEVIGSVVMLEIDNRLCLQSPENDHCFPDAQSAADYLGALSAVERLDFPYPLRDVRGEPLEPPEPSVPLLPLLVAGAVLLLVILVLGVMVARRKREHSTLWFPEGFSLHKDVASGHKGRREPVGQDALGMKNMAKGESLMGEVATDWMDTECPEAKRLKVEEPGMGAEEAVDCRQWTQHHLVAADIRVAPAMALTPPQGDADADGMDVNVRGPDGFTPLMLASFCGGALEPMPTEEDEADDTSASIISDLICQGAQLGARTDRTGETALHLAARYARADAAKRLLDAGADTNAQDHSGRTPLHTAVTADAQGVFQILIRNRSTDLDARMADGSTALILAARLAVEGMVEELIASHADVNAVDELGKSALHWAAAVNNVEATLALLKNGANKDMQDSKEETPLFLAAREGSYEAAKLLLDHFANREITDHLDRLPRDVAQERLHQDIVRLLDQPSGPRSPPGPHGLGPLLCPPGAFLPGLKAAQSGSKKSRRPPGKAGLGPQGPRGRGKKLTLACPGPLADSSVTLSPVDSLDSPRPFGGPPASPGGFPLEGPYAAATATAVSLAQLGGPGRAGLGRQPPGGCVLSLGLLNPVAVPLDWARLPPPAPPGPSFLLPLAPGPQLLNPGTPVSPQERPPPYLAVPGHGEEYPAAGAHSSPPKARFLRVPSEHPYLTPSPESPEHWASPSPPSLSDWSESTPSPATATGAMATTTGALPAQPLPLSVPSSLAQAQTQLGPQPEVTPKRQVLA
Chain of Fibroblast growth factor 10 (Homo sapiens) (O15520 whole entry, looked up): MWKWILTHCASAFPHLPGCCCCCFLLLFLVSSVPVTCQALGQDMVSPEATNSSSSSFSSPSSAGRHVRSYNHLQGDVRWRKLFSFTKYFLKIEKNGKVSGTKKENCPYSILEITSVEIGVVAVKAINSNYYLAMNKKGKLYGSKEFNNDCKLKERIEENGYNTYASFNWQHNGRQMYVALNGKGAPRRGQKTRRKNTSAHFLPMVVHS
Chain of Dickkopf-related protein 1 (Homo sapiens) (O94907 whole entry, looked up): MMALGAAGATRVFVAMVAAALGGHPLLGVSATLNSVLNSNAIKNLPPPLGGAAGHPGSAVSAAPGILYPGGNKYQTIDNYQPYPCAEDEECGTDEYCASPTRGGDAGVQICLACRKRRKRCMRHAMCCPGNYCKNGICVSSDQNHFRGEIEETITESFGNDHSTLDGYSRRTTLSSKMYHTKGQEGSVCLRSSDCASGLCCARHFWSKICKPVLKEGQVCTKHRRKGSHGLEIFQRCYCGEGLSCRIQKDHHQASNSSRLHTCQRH

Row | SMILES | composite z-score [1] | z-score [2] | z-score [3] | z-score [4] | composite z-score [5] | z-score [6] | composite z-score [7] | composite z-score [8] | composite z-score [9] | composite z-score [10] | composite z-score [11] | composite z-score [12] | composite z-score [13] | z-score [14] | composite z-score [15] | composite z-score [16] | composite z-score [17] | composite z-score [18] | composite z-score [19] | composite z-score [20]
1 | COC(=O)[C@H](C)NC(=O)CCC1CC(OC(=O)NCc2ccc3c(c2)OCO3)CC2(CCCC(COC(=O)NCCOc3ccccc3)O2)O1 (stereo not given in full) | 1.55 | -1.31 (inactive) | 0.26 (inactive) | 0.303 (inactive) | 1.57 | -1.16 (inactive) | -0.147 | 0.737 | 1.07 | -0.165 | 0.46 | -0.211 | -0.636 | -2.8 (inactive) | 0.658 | 1.29 | 0.536 | 0.649 | 0.679 | 0.0689
2 | Cc1ccc(S(=O)(=O)N[C@@H]2COC(=O)[C@H](C)COC(=O)CC=C[C@H]2C)cc1 | -0.365 | 1.4 (inactive) | 1.05 (inactive) | 1.2 (inactive) | -0.366 | -0.234 (inactive) | -0.18 | 0.984 | 0.566 | -0.215 | -0.0259 | -0.291 | -0.589 | 0.159 (inactive) | 0.66 | 0.771 | 0.751 | 1.41 | 1.8 | 1.16
3 | CC(=O)OC[C@H]1O[C@H](C#CCCCc2ccccc2)C=C[C@@H]1OC(C)=O | 0.351 | 0.458 (inactive) | -19.5 (active) | -0.967 (inactive) | 1.01 | 0.0065 (inactive) | -0.239 | 0.66 | 0.389 | -0.0703 | 0.829 | -0.194 | -0.33 | 0.492 (inactive) | 0.687 | -0.0427 | 0.0559 | 0.556 | 0.3 | 1.03
4 | Cc1ccc(S[C@]2(C(=O)NCC(F)(F)F)CC(=O)N(Cc3ccccc3Cl)[C@@H]2c2ccc(CO)cc2I)cc1 | 1.33 | 0.294 (inactive) | -3.18 (inactive) | 1.06 (inactive) | 2.34 | 0.492 (inactive) | -0.0998 | -1.07 | -0.573 | -0.284 | 1.23 | 0.122 | 0.828 | -1.34 (inactive) | -0.798 | -0.457 | -1.15 | -0.978 | -1.05 | 0.117
5 | CO[C@@H]1COC(=O)CCC[C@@H](C)[C@H](OC)COC(=O)[C@H](Cc2ccccc2)NC(=O)CC=C[C@H]1C | -0.256 | 0.449 (inactive) | -0.529 (inactive) | -0.341 (inactive) | -2.01 | 0.0728 (inactive) | -0.178 | 0.76 | -1.25 | -0.127 | 0.637 | -0.485 | -0.497 | -0.491 (inactive) | -0.974 | -0.999 | 0.231 | 0.507 | 0.915 | 1.6
6 | C=CC[C@@H]1C=C[C@H](ON=Cc2ccc(C(=O)N3[C@H](c4ccc(C)cc4)[C@@H](C)CC[C@H]3C(=O)OC)cc2)[C@@H](CO)O1 | 0.537 | -1.33 (inactive) | -0.119 (inactive) | -0.733 (inactive) | 0.531 | 1.35 (inactive) | -0.0741 | 0.709 | 0.162 | -0.0223 | 0.608 | -0.313 | -0.422 | -0.0467 (inactive) | 0.59 | 0.363 | 0.475 | 0.609 | 0.381 | 0.694
7 | CN(C)CCCNC(=O)[C@@H]1c2ccccc2C(=O)N(Cc2ccccc2)[C@H]1c1ccc(CO)cc1 | 0.0881 | 0.115 (inactive) | -0.699 (inactive) | -0.848 (inactive) | 0.282 | 0.442 (inactive) | 0.555 | -0.848 | -1.21 | 0.259 | 0.0072 | 0.189 | 0.341 | -0.00771 (inactive) | -0.952 | -0.383 | -0.254 | 0.433 | -0.354 | 1.33
8 | CCCCCN1CC=CC23O[C@@H]4C=CCOC(=O)[C@@H]4[C@H]2C(=O)N(CCCCCCO)[C@@H]3C1=O (stereo not given in full) | -0.0856 | -0.44 (inactive) | -0.183 (inactive) | -0.291 (inactive) | 0.865 | 0.0293 (inactive) | -0.0436 | -1.38 | -0.973 | -0.254 | 1.93 | -0.0936 | 0.734 | -0.0127 (inactive) | -0.655 | -1.08 | -1.31 | -1.81 | -1.54 | -0.395
9 | CCOc1ccc(N2C(=O)/C(=C/C=C/c3ccccc3OC)S(=O)(=O)C2c2cccc([N+](=O)[O-])c2)cc1 (stereo not given) | -0.167 | -3.8 (inactive) | -3.13 (inactive) | 0.648 (inactive) | 0.236 | 0.841 (inactive) | -0.0342 | 0.39 | 0.638 | -0.103 | -0.379 | 0.0757 | 0.42 | 1.04 (inactive) | 0.226 | 0.342 | 0.549 | 0.393 | 0.218 | 0.61
10 | CCCC[C@H]1OB(O)C[C@H]2C1=C(C)C[C@H]1C(=O)N(C)C(=O)[C@H]12 | 0.95 | -0.334 (inactive) | -0.698 (inactive) | -0.762 (inactive) | 1.2 | -0.889 (inactive) | -0.166 | 0.622 | 0.959 | -0.12 | 0.0529 | -0.0166 | -0.372 | 0.238 (inactive) | 0.944 | 0.774 | 0.259 | 1.27 | 0.558 | 0.131
